Source: PubChem BioAssay AID1159580 (chemical genetic matrix, 2015)
Values joined by “and” are separate entries in the source; they are usually repeats but may differ in a detail not shown here. Equal values may be shown once. Hit rate of the full screen: of about 5,500 compounds, about 2,000 (36%) were called active. Inconclusive results (about 18%) are left out. Cut-off read from the data, not from the text of the source: active = normalized growth mostly below about 0.91 (no sharp cut-off); inconclusive = no clear call, values can overlap the other calls; inactive = mostly above about 0.92. The list shows a part of the results.

Experiment: chemical genetic growth profiling, strain panel (AID 1159580);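 note: tested at 20 µM; growth read once vehicle control cultures reached saturation at 30 °C; 1 = growth at the plate median or of vehicle wells; lower values mean less growth of the strain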
Conditions: S. cerevisiae deletion strains, growth OD

Measured: normalized growth

CN(C)CCCN1c2ccccc2Sc2ccccc21
inactive: locus YAL013W, strain DEP1, stronger effect = lower value 0.988 and 0.967 | locus YAL021C, strain ccr4, stronger effect = lower value 0.92 | locus YAL026C, strain drs2, stronger effect = lower value 0.936 | locus YAL030W, strain snc1, stronger effect = lower value 1.01 | locus YAL040C, strain CLN3, stronger effect = lower value 0.964 | locus YBL061C, strain skt5, stronger effect = lower value 1 | locus YBR009C, strain hhf1, stronger effect = lower value 0.985 | locus YBR021W, strain FUR4, stronger effect = lower value 0.961 | locus YBR023C, strain chs3, stronger effect = lower value 1 | locus YBR171W, strain sec66, stronger effect = lower value 0.996 | locus YBR229C, strain ROT2, stronger effect = lower value 0.999 | locus YBR231C, strain swc5, stronger effect = lower value 1.03 | locus YBR279W, strain paf1, stronger effect = lower value 0.977 | locus YCL011C, strain gbp2, stronger effect = lower value 0.996 | locus YCL016C, strain dcc1, stronger effect = lower value 1.01 | locus YCL029C, strain bik1, stronger effect = lower value 1.02 | locus YCL061C, strain MRC1 (second series), stronger effect = lower value 0.983 | locus YCL061C, strain MRC1, stronger effect = lower value 0.993 | locus YCL069W, strain vba3, stronger effect = lower value 0.978 | locus YCR088W, strain abp1, stronger effect = lower value 0.984 | locus YDL005C, strain med2, stronger effect = lower value 1.03 | locus YDL035C, strain GPR1, stronger effect = lower value 1.02 | locus YDL040C, strain nat1, stronger effect = lower value 1 | locus YDL074C, strain BRE1, stronger effect = lower value 1.01 | locus YDL101C, strain DUN1, stronger effect = lower value 1.03 | locus YDL134C, strain PPH21, stronger effect = lower value 1.01 | locus YDL185W, strain tfp1, stronger effect = lower value 1.01 | locus YDL192W, strain arf1, stronger effect = lower value 1.02 | locus YDR001C, strain nth1, stronger effect = lower value 0.985 | locus YDR069C, strain doa4, stronger effect = lower value 0.94 | locus YDR101C, strain arx1, stronger effect = lower value 1.01 | locus YDR137W, strain rgp1, stronger effect = lower value 1.13 | locus YDR150W, strain NUM1, stronger effect = lower value 1.01 | locus YDR159W, strain sac3, stronger effect = lower value 0.984 | locus YDR162C, strain NBP2, stronger effect = lower value 1 | locus YDR195W, strain ref2 1.07 | locus YDR297W, strain sur2, stronger effect = lower value 1.01 | locus YDR318W, strain mcm21, stronger effect = lower value 1.02 | locus YDR334W, strain swr1, stronger effect = lower value 0.95 | locus YDR335W, strain msn5, stronger effect = lower value 0.994 | locus YDR363W, strain ESC2, stronger effect = lower value 0.976 | locus YDR388W, stronger effect = lower value 1.01 | locus YDR392W, strain spt3, stronger effect = lower value 1.09 | locus YDR502C, strain sam2, stronger effect = lower value 1.01 | locus YEL003W, strain gim4, stronger effect = lower value 0.994 | locus YEL037C, strain rad23, stronger effect = lower value 0.976 | locus YEL061C, strain CIN8 (second series), stronger effect = lower value 0.96 | locus YEL061C, strain CIN8, stronger effect = lower value 1 | locus YER002W, strain NOP16, stronger effect = lower value 0.988 | locus YER015W, strain faa2, stronger effect = lower value 0.991 | locus YER016W, strain bim1, stronger effect = lower value 0.986 | locus YER110C, stronger effect = lower value 1.02 | locus YER111C, strain swi4, stronger effect = lower value 0.973 | locus YER155C, strain BEM2 (second series), stronger effect = lower value 1.01 | locus YER155C, strain BEM2, stronger effect = lower value 1 | locus YER167W, strain BCK2, stronger effect = lower value 1.01 | locus YFR010W, strain ubp6, stronger effect = lower value 0.92 | locus YGL078C, strain dbp3, stronger effect = lower value 1.01 | locus YGL086W, strain mad1, stronger effect = lower value 1.02 | locus YGL167C, strain pmr1, stronger effect = lower value 0.981 | locus YGL173C, strain kem1, stronger effect = lower value 0.981 | locus YGL227W, strain vid30, stronger effect = lower value 0.996 | locus YGL240W, strain doc1, stronger effect = lower value 1.04 | locus YGL248W, strain PDE1, stronger effect = lower value 1 | locus YGL253W, strain hxk2, stronger effect = lower value 0.994 | locus YGR078C, strain PAC10, stronger effect = lower value 1.01 | locus YGR135W, strain pre9, stronger effect = lower value 0.993 | locus YGR229C, strain SMI1, stronger effect = lower value 0.971 | locus YGR252W, strain gcn5, stronger effect = lower value 0.975 | locus YHR013C, strain ard1, stronger effect = lower value 0.964 | locus YHR027C, strain rpn1, stronger effect = lower value 0.989 | locus YHR030C, strain SLT2, stronger effect = lower value 1 and 1.01 | locus YHR079C, strain IRE1 (second series), stronger effect = lower value 1.01 | locus YHR079C, strain IRE1, stronger effect = lower value 1.01 | locus YHR094C, strain hxt1, stronger effect = lower value 1.01 | locus YHR129C, strain ARP1, stronger effect = lower value 1.02 | locus YHR142W, strain chs7, stronger effect = lower value 1.01 | locus YHR200W, strain rpn10, stronger effect = lower value 1.02 | locus YIL066C, strain RNR3, stronger effect = lower value 1 | locus YIL073C, strain SPO22, stronger effect = lower value 1.02 | locus YIL125W, strain kgd1, stronger effect = lower value 1.01 | locus YIR030C, strain dcg1, stronger effect = lower value 1.02 | locus YJL092W, strain hpr5, stronger effect = lower value 0.989 | locus YJL095W, strain BCK1 (second series), stronger effect = lower value 1 | locus YJL095W, strain BCK1, stronger effect = lower value 0.987 and 1.02 | locus YJL115W, strain asf1, stronger effect = lower value 0.975 | locus YJL129C, strain trk1, stronger effect = lower value 1.01 | locus YJL134W, strain LCB3, stronger effect = lower value 1 | locus YJL154C, strain vps35, stronger effect = lower value 0.977 | locus YJL164C, strain tpk1, stronger effect = lower value 0.992 | locus YJL166W, strain qcr8, stronger effect = lower value 0.995 | locus YJL168C, strain set2, stronger effect = lower value 1.02 | locus YJL187C, strain SWE1 (second series), stronger effect = lower value 1 | locus YJR043C, strain POL32, stronger effect = lower value 1.02 | locus YJR066W, strain TOR1, stronger effect = lower value 0.963
